Shown are actives, neighbours in structure and some others; about 10% of the full set was active somewhere.
BAZ2B block: blocks human BAZ2B. Q9UIF8. AlphaScreen BAZ2B-H3K14Ac peptide displacement. Potency, µM (doses to about 114 µM), inactives show at the highest dose activity change, negative = inhibition, most hits filed as inhibitors. 360,000 compounds, 4.4% hits; note: % is set by controls: 0 for no effect and ±100 for the full control effect; nearly all actives have a fitted effect of over 60% in size
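Compounds, titrated to a top concentration of 110 uM, were incubated 30 min at room temperature with preformed BAZ2B/acetyl-K14 H3 peptide complex (50 nM each). Proximity signal was measured by AlphaScreen after 20 min with beads.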
G9a inh: blocks human histone lysine methyltransferase G9a | Potency, µM (doses to about 102 µM), without a hit: at the top dose activity, negative = inhibition, most hits filed as inhibitors | G9a H3K9 monomethylation, AlphaScreen, 2 h | Q96KQ7 | 350,000 compounds, 8.8% hits; note: % is set by controls: 0 for no effect and ±100 for the full control effect; nearly all actives have a fitted effect of over 75% in size
Target sequence (Q96KQ7 913-1193 limits assumed): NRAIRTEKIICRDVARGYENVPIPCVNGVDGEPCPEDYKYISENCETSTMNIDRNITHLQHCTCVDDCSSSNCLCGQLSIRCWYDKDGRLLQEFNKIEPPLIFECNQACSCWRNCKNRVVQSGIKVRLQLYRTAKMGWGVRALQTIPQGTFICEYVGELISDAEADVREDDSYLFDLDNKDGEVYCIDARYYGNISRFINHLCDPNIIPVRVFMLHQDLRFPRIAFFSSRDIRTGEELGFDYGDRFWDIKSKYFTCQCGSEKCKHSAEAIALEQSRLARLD
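G9a (20 nM) was preincubated 15 min with compound, then reacted 2 h at room temperature with 500 nM biotin-H3K9 peptide and 20 µM SAM. Monomethyl-H3K9 detected by AlphaScreen using anti-H3K9me1 antibody.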
JMJD2A Tudor: blocks the human JMJD2A Tudor domain; O75164; AlphaScreen JMJD2A-Tudor / H3K4me3 peptide binding; Potency, µM (series often up to 114 µM), without a hit: at the top dose activity change, negative = inhibition, usual class: inhibitors; 390,000 compounds, 4.4% hits; AID 504339; note: % is set by controls: 0 for no effect and ±100 for the full control effect; nearly all actives have a fitted effect of over 50% in size
L3MBTL1 block: blocks human L3MBTL1; Q9Y468; AlphaScreen L3MBTL1–H3K9me1 peptide binding; 230,000 compounds, 0.66% hits; Potency, µM (series often up to 57.1 µM), inactives show at the top dose activity, negative = inhibition, most hits filed as inhibitors; note: % is set by controls: 0 for no effect and ±100 for the full control effect; nearly all actives have a fitted effect of over 60% in size
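Read-out is AlphaScreen signal from streptavidin donor and nickel chelate acceptor beads (10 ug/mL final each) bridging L3MBTL1 (50 nM) and biotinylated K9-monomethylated H3(1-15) peptide (75 nM), after 30 min compound exposure at room temperature.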
GLS inh: glutaminase GLS (human) inhibition; O94925; GLS enzymatic activity, qHTS titration; Potency, µM (highest dose often 45.5 µM), for the others: top-dose activity change, negative = inhibition, usual class: inhibitors; 410,000 compounds, 0.21% hits; note: % is set by controls: 0 for no effect and ±100 for the full control effect
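hKGA; 45 mM KH2PO4 pH 8.2 + 0.02% Tween-20; cpd via pin tool; 1 mM Gln soln; GluOx/HRP/Amplex Red; RT 30 min; fluor. t0 & final.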
HP1b chromo inh: HP1-beta chromodomain-methylated histone interaction inhibition; 390,000 compounds, 0.56% hits; Potency, µM (doses to about 114 µM), for the others: at the top dose activity change, negative = inhibition, hits mostly inhibitors; P83916; AlphaScreen HP1-beta / biotin-H3K9me3 peptide binding; note: nearly all actives have a fitted effect of over 70% in size
Target sequence (P83916 whole entry, looked up): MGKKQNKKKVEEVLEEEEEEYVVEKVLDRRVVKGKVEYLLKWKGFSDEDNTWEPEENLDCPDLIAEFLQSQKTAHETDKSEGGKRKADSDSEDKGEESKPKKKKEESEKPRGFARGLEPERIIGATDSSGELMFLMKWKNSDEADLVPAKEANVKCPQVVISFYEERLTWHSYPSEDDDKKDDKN
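Compound inhibition of the preformed complex between 50 nM HP1-beta and 50 nM biotinylated H3K9me3 peptide was read by AlphaScreen. Buffer was PBS pH 7.4 with 0.01% Tween-20. Incubations ran 30 min at room temperature, with 10 ug/mL donor/acceptor beads.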
The depositor's hits bear a star; ? = inconclusive; . = no result given; [ ] = dose if it differs, or a comment. Calls come from the whole dose curve; as a rule, active = well fitted curve in the direction sought with a large enough effect; inconclusive = small, poorly fitted or top-dose-only effect, or another doubt; inactive = no such curve, though single readings can be large; an effect the other way counts as inactive or inconclusive. Potency is the fitted concentration of half-maximal effect.

SMILES	BAZ2B block	G9a inh	JMJD2A Tudor	L3MBTL1 block	GLS inh	HP1b chromo inh
Cc1cc(OCC(=O)Nc2ccc(S(=O)(=O)N3CCN(C)CC3)cc2)cc(C)c1Cl	50µM*	?	50µM*	-5%[11.4 µM]	3%	-17%
O=C(CSc1ccccc1)Nc1ccc2c(c1)OCCO2	-5%	79µM*	-10%	.	-9%	20%
COc1ccc(S(=O)(=O)N2CCCCCC2)cc1NC(=O)CC1OC(=O)c2ccccc21 (stereo unspecified)	8%	-32%	-14%	0%	-5%	21%
CCCNC(=O)CCc1c(C)nc2nc(CNC(=O)c3ccccc3)nn2c1C	-1%	3%[59 µM]	-12%	.	1%	7%
COc1ccc2oc(-c3ccc(C)c(NC(=O)c4ccc(-c5ccccc5[N+](=O)[O-])o4)c3)nc2c1	-13%	-22%[59 µM]	-12%	.	-27%	20%
COc1ccc(C=C2C=C(C(C)(C)C)C(=O)C(C(C)(C)C)=C2)cc1OC	25µM*	.	32µM*	-5%	22%	?
CN1CCc2c(sc(NC(=O)c3ccc([N+](=O)[O-])o3)c2C(N)=O)C1	35µM*	35µM*	?	.	7%	-30%
N#Cc1nc(Cc2cccc3ccccc23)oc1NCCN1CCOCC1	-37%	-6%[59 µM]	-35%	.	3%	-16%
O=C(CNCc1ccccn1)Nc1cc(C(F)(F)F)ccc1N1CCOCC1	45µM*	0%	45µM*	-8%	-1%	16%
CCCCCCCC/C=C\CCCCCCCC(=O)NCCc1ccc(O)c(O)c1	-8%	?	35µM*	-9%	29%	-12%
CCOc1cc(CNc2ccc(O)cc2)cc(Br)c1OCc1ccccc1	?	?	40µM*	.	37%	?
O=C(O)c1ccc2c(c1)C1C=CCC1C(c1cc3c(cc1Br)OCO3)N2 (stereo unspecified)	-34%	-45%	-29%	-16%	15%	4%
CC1=NN(c2ccccc2)C(=O)/C1=C/c1ccc[nH]1	11µM*	22µM*	16µM*	?	-1%	16µM*
O=C(O)C(c1ccccc1)N1C(=O)/C(=C\c2ccc(O)c(O)c2)SC1=S (stereo unspecified)	8.9µM*	7.9µM*	20µM*	.	?	25µM*
COc1ccc(/C=C2/C(=O)N(c3cccc(F)c3)N=C2C)c(OC)c1	?	19%[0.501 µM]	-23%	0%[2.29 µM]	1%	-7%
Nc1nc(NCc2ccc(Cl)c(Cl)c2)c2[nH]cnc2n1	.	.	-26%	.	.	27%
O=C1C(=O)N(CCCn2ccnc2)C(c2ccccn2)/C1=C(/O)c1ccccc1 (stereo unspecified)	-8%	50µM*	.	5%	.	.
COc1ccccc1CNC(=O)c1ccc(N2CCOCC2)c([N+](=O)[O-])c1	79µM*	-9%[59 µM]	?	.	3%	-6%
O=C(CSc1nnc(-c2ccccc2)c(-c2ccccc2)n1)NC1CCCC1	?	-49%[59 µM]	-35%	.	2%	4%
Cn1c2ccccc2c2c(C(=O)N3CCN(c4ccccc4)CC3)cn(C3CCCC3)c(=O)c21	?	50µM*	?	.	4%	-29%
Cc1[nH][nH]c(=O)c1N=Nc1ccc(S(N)(=O)=O)cc1	.	.	-6%	.	15%	20%
COc1cccc(NC(=S)N(CCCN2CCCC2)Cc2cccn2Cc2ccc(Cl)cc2)c1	-38%	40µM*	45µM*	.	-4%	?
COc1ccc(C2CC3(CC(C)(C)NC(=S)N3)Oc3cc(O)cc(C)c32)cc1 (stereo unspecified)	?	-12%[59 µM]	-35%	-6%	10%	-4%
CC1CCN(S(=O)(=O)c2ccc3nc(N4CCN(c5ccc(F)cc5)CC4)ccc3c2)CC1	-1%	-3%[59 µM]	9%	.	-6%	44%
CCCCNC(=O)N1CCN(c2ccccc2OC)CC1	0%	8%	-5%	0%	-5%	33%
SMILES	BAZ2B block	G9a inh	JMJD2A Tudor	L3MBTL1 block	GLS inh	HP1b chromo inh
CCc1noc(-c2ccc(NC(C)c3ccccc3)c([N+](=O)[O-])c2)n1 (stereo unspecified)	2%	-24%[59 µM]	-14%	.	-8%	20%
CC(C)(C)C(=O)Nc1ccc(C(=O)Nc2cccc(Oc3ccc(C(=O)O)c(C(=O)O)c3)c2)cc1	-33%	45µM*	-33%	-6%	9%	-2%
c1ccc(CNc2nc3ccccc3c3nc(-c4ccccc4)nn23)cc1	2%	8%[59 µM]	33%	.	-8%	61%
O=C1CSC(=S)N1N=Cc1ccc(Cl)s1	.	.	28µM*	.	29%	?
COc1ccc(/C=C2\CCOC2=O)cc1	4%	10%[0.0925 µM]	-3%	3%	-5%	29%
COc1ccc(CCNC(=O)c2nc(SCc3ccc(F)cc3)ncc2Cl)cc1OC	-5%	-2%[59 µM]	-19%	.	-3%	10%
CCOc1ccccc1NCc1nnc2n1CCCCC2	-1%	13%[59 µM]	2%	.	3%	24%[57 µM]
O=C(O)c1ccc(-c2ccc(/C=C3\NC(=O)N(Cc4ccc(Cl)cc4)C3=O)o2)cc1	?	50µM*	-27%	?	-10%	11%
O=c1c(C=Nc2cccc(C(F)(F)F)c2)c[nH]n1-c1cccc(Cl)n1	?	50µM*	40µM*	5%	-6%	-5%
CCOc1ccc(CN2CCC(Cc3ccccc3)CC2)cc1	?	45µM*	25µM*	0%	13%	?
COc1ccc(Nc2ncc(C(=O)N3CCN(c4ccc(OC)cc4)CC3)c3ccccc23)cc1	-38%	18µM*	?	.	33%	8%
Cc1ccc(-c2cc(C(=O)NCCCn3ccnc3)c3cc(Br)ccc3n2)o1	-2%	?	79µM*	-21%	1%	-17%
CC1(C)Cc2c(C#N)c(NCCc3ccccc3)nc(-c3ccco3)c2CO1	0%	-25%	37%	4%	-11%	3%
COc1ccccc1OCCSc1nc2ccc([N+](=O)[O-])cc2s1	?	13µM*	?	-13%	5%	?
COc1cc(Cl)ccc1NC(=O)COc1ccccc1C(=O)N1CCN(c2ccc(O)cc2)CC1	-6%	10µM*	?	-17%	29%	?
N#CCSc1nc2[nH]ncc2c(=O)n1-c1ccccc1Br	30%	7%[59 µM]	-6%	8%	-2%	27%
CN(C)c1ccc([C@@H]2[C@@H]([N+](=O)[O-])[C@H]3C=Cc4ccccc4N3[C@H]2C(=O)c2ccc(Cl)cc2)cc1	32µM*	7.9µM*	45µM*	?	-2%	?

Screening results (PubChem BioAssay)
